In the library only some 3.4% were active in any assay of this set; here they are far more common.
TEAD-YAP block – TEAD-YAP interaction inhibition; HEK-TIYL cells, TEAD-Gal4/YAP UAS-luciferase luminescence; inhibition, % at 9.12 µM; hit rate 1.4% among 640,000; AID 1259422; in the data active means inhibition above about 32%
MITF primary – human MITF inhibition, primary screen; O75030; AlphaScreen MITF homodimerization, bead proximity signal; inhibition, % at 2.6 µM; hit rate 0.91% among 650,000; AID 1259374; in the data active means inhibition above about 50%
FBW7 act – human FBW7 E3 ligase activation, primary screen; hit rate 0.13% among 650,000; AID 1259310; AlphaScreen FBW7–phospho-cyclin E peptide binding, activator screen; normalized activity (activation), % at 26.1 µM; Q969H0; in the data active means normalized activity above about 1.9%;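 further: purified mutant Fbw7 with reduced substrate affinity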
GPR151 ag – activates the human receptor GPR151; PathHunter beta-arrestin GPR151 cells, luminescence; activation, % at 11.2 µM; hit rate 1% among 650,000; AID 1508602; in the data active means activation above about 4.9%
Large screens that a line does not name were inactive.

N#CCCS(=O)(=O)c1ccc2[nH]c(=O)c(=O)[nH]c2c1	none
CN(CCc1ccccn1)Cc1cccc2ccccc12	none
CNC(=O)/C(C#N)=C/c1ccc(-c2ccc(Cl)c(Cl)c2)o1	FBW7 act 1.9
Oc1ccc(/C=N/Nc2ncc(C(F)(F)F)cc2Cl)c(O)c1O	MITF primary 66
CC(=O)Nc1ccccc1NC(=O)C/C(C)=N/NC(=O)c1ccncc1	none
O=C(Nc1ccncc1)c1ccc(COc2ccccc2Cl)cc1	TEAD-YAP block 60
O=C(CSc1nc2ccccc2n1CCc1ccccc1)Nc1ccccc1F	none
Cc1cc(C(=O)CO/N=C/c2ccco2)c(C)n1Cc1ccco1	TEAD-YAP block 53
CC(=O)CC(C)=Nc1ccc([N+](=O)[O-])cc1	none
CCOC(=O)C1=C(c2ccccc2)NC(SC)=C(C#N)C1c1cccnc1 (centres undefined)	none
Cc1ccc(/C=C2/SC(=S)N(CCCC(=O)O)C2=O)cc1	TEAD-YAP block 86
Cc1[nH]nc2nc(SCC(=O)NCc3ccccc3)n(-c3cccc(Cl)c3)c(=N)c12	none
CCOC(=O)c1c(C)n(C)c2ccc(OCC(O)CN(CC)CC)cc12 (centres undefined)	none
Cc1ccc(C2=NN(S(C)(=O)=O)C(c3ccccc3F)C2)cc1 (centres undefined)	none
COc1ccccc1-c1cnc2ccc(NCc3cccs3)nn12	FBW7 act 1.9
O=C(NCc1cccs1)c1ccc(OCc2ccc3ccccc3n2)cc1	none
CCN1CCN(C(=O)c2cc(S(=O)(=O)N3CCCCC3)c[nH]2)CC1	none
O=C1NC(=S)N/C1=C/c1ccc2c(c1)OCO2	TEAD-YAP block 36.0
CCC(C)(C)NC(=O)CN(C(=O)CCC(=O)Nc1ccccn1)C1CCCC1	none
O=C(Nc1cccc(C(F)(F)F)c1)c1ccc([N+](=O)[O-])o1	TEAD-YAP block 36
CCOc1ccc(N=Cc2sc3ccccc3c2O)cc1	TEAD-YAP block 88
CCOCCCNC1CCN(c2nc(C)c3cc(C)ccc3n2)CC1	TEAD-YAP block 49
COc1cc(/C=C2\C(=O)ON=C2C)cc(Br)c1O	MITF primary 81
CC(C)n1cnc2c(NC3CC3)nc(-c3ccc(C(=O)NC4CC4)cc3)nc21	TEAD-YAP block 33
O=C1C=C(Nc2ccc(Cl)cc2Cl)CC(c2ccco2)C1 (centres undefined)	TEAD-YAP block 39
c1ccc(Nc2nc(N3CCc4ccccc4C3)nc3c2ncn3C2CCCCC2)cc1	TEAD-YAP block 32.3
CCOC(=O)Cn1c(-c2ccc(CC)cc2)csc1=Nc1cccc(C(F)(F)F)c1	none
Cc1ccc(NC(=O)CSc2nnc(NCc3ccccc3)s2)c(C)c1	none
O=c1oc2cc(Cl)c(O)c(Cl)c2s1	MITF primary 55.0
O=S1(=O)NC(=NC2CCCC2)c2ccccc21	none
CC(C)OCCCNc1ncnc2ccc(Br)cc12	TEAD-YAP block 46
CN(c1ncnc(N)c1[N+](=O)[O-])C1CCCCC1	TEAD-YAP block 53.7
Cc1cc(Nc2nc3ccccc3[nH]c2=O)n(-c2ccc([N+](=O)[O-])cc2)n1	TEAD-YAP block 59
CC1=CC(C)(C)N2C(=O)C(=O)c3cc(OC(=O)c4ccccc4F)cc1c32	TEAD-YAP block 45
CC(C)(C)c1nnc(Nc2ccccc2Cl)[nH]c1=O	none
CC(=O)NNC(=O)C(=O)Nc1ccc(C(C)C)cc1	none
Cc1ccc(Nc2ccc3nonc3c2[N+](=O)[O-])c(C)c1	FBW7 act 2.5
COc1cc(/C=C2/NC(=S)NC2=O)ccc1O	TEAD-YAP block 54.4
Nc1c(C(=O)Nc2nccs2)sc2nc3c(cc12)CCC3	TEAD-YAP block 56
COC(=O)C(CC(C)C)NC(=O)CSc1nc(N)cc(=O)[nH]1 (centres undefined)	none
CCN(CC)CCn1c(=N)n(CC(=O)c2ccc(C)cc2)c2ccccc21	FBW7 act 3.3
OC[C@@H]1CCCN1c1ccnc2c(-c3ccc(F)c(Cl)c3)cnn12	TEAD-YAP block 83

Bioassay records (PubChem BioAssay)
